Assay outcomes as filed in PubChem.
Sampled rows, rich in hits. Any-hit rate of the full collection: about 4.5%.
GRIN3A LBD mod: modulates the human NR3A ligand-binding domain; NR3A LBD differential scanning fluorimetry, Tm shift; 0% = protein alone, 100% = glycine-bound protein; Tm shift relative to glycine control, % at 25 µM; hit rate 2.5% among 340,000;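 active means melting temperature shift of at least 10% of the positive control shift, at one fixed dose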
TPT1 inh: inhibitors of Candida albicans tRNA 2'-phosphotransferase TPT1; hit rate 0.81% among 300,000; recombinant caTPT1, FP RNA substrate dephosphorylation; inhibition, % at 5 µM;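 active means inhibition above the mean of all tested compounds plus 3 SD, set per screening campaign, cut at about 24% in these data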
Rpn11 block: blocks the human proteasome subunit Rpn11; O00487; human 26S proteasome, Ub4-pepOG fluorescence polarization; 20S core pre-blocked with epoxomicin; inhibition, % at 20 µM; hit rate 0.59% among 360,000; AID 588493;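 active means inhibition at 20 µM, scaled to each plate's controls, above about 33%, limit read from the data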
EBNA-1 inhibitor: blocks EBNA-1 binding to DNA; EBNA-1 DNA binding, fluorescence polarization; inhibition, % at 14.8 µM; hit rate 0.34% among 300,000; in the data active means inhibition above about 28%
ZTA counter: blocks Epstein-Barr virus ZTA, an EBNA-1 counter-screen; AID 2234; hit rate 0.15% among 320,000; P03206; inhibition, % at 11 µM; ZTA-DNA binding, fluorescence polarization; in the data active means inhibition above about 33%
Target sequence (P03206 whole entry, looked up): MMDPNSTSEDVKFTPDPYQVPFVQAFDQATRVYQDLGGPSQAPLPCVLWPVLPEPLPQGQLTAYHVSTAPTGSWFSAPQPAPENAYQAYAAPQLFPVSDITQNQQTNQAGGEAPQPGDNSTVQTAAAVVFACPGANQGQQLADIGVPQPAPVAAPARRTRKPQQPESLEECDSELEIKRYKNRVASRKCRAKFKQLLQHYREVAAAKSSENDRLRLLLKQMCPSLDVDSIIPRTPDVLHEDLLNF
dFosB act: activators of mouse delta FosB homodimer; P13346; purified delta FosB, TAMRA-CDK5 oligo fluorescence polarization; percent of positive-control signal above neutral wells; activation, % at 25 µM; hit rate 0.99% among 340,000; AID 493131;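 active means mean activation above about 17%, with every replicate also reaching it, limit read from the data, passing the limit was not always enough; inconclusive means only one of the two conditions met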
Numbers stand for hits; – = inactive; ? = inconclusive; · = not tested or not shown.

SMILES	GRIN3A LBD mod	TPT1 inh	Rpn11 block	EBNA-1 inhibitor	ZTA counter	dFosB act
COc1ccc(CN(C)C(=O)c2ccc(OCC(=O)Nc3cccc(C(F)(F)F)c3)c(OC)c2)cc1	·	·	–	·	·	·
CCC(=O)Oc1ccc(C(=O)Nc2ccc3c(c2)OCO3)cc1	–	–	–	–	–	–
COc1ccccc1NS(=O)(=O)c1cc(NC(=O)C(C)C)ccc1N1CCCCC1	–	–	–	–	–	–
COc1ccc(NS(=O)(=O)c2ccc(C)c(C(=O)N3CC(C)OC(C)C3)c2)cc1 (stereo not given)	11	–	–	–	–	–
COc1ccc(NC(=O)CCNS(=O)(=O)c2cccc3nonc23)cc1Cl	18	–	–	–	–	–
O=C(Nc1ccc(C(F)(F)F)cc1)c1cc(S(=O)(=O)NCC2COc3ccccc3O2)ccc1F (stereo not given)	32	–	–	–	–	–
CCc1ccc2[nH]c3nc(N/N=C/c4ccc(O)cc4O)nnc3c2c1	19.2	–	–	–	–	–
COC(=O)c1cc(OC)c(OC)cc1N1C(=O)CC(C)(C)CC1=O	–	–	–	–	–	–
COCC(=O)Nc1cc(C)cn(Cc2c(F)cccc2Cl)c1=O	–	–	–	–	–	–
O=c1[nH]c2ccc(Cl)cc2c(-c2ccccc2)c1SC(=S)N1CCCCC1	–	–	–	–	–	–
Cc1cnc(NC(=O)c2cc3c(s2)CCCC3)s1	22.8	–	–	–	–	–
O=C(NC(=S)Nc1ccc(NC(=O)c2cccs2)cc1)c1ccco1	24.0	–	–	–	–	–
NC(=O)Nc1ccc(C(=O)OCC(=O)N2CCCC2=O)cc1	–	·	–	·	–	–
COc1ccc(NS(=O)(=O)c2cc(NC(=O)c3cc(F)c(F)cc3Cl)ccc2N2CCOCC2)cc1	–	·	–	·	·	20.7
CCCCNC(=O)c1ccc(Cc2cn(C)c3ccccc23)nc1	·	·	–	·	·	·
Cc1ccc(C(=O)NNC(=O)c2ccc(S(=O)(=O)N3CCCCC3)cc2)cc1	–	·	–	·	·	–
O=c1cc(CSc2nc3ccccc3c(=O)[nH]2)c2ccc(O)cc2o1	29.4	·	–	·	·	–
COc1ccc(NC(=O)Nc2cccc([N+](=O)[O-])c2)cc1Cl	32	–	–	–	–	–
CCCC(O)(CCC)C(=O)NN1CCCCC1	27.5	–	–	–	–	–
Cc1ccc(NC(=O)COC(=O)[C@@H]2CC(O)CN2S(=O)(=O)c2ccc3c(c2)OCCO3)cc1 (stereo not given in full)	–	·	–	·	·	–
Cc1cccc(NC(=S)NC(NC(=O)OCc2ccccc2)C(Cl)(Cl)Cl)c1 (stereo not given)	27	–	–	–	–	–
O=C(COc1c(F)c(F)c(C(F)(F)F)c(F)c1F)Nc1ccc(N2CCOCC2)c(Cl)c1	11.3	–	–	–	–	–
COc1cc(C(=O)NCCN2CCN(C(=O)c3cc(OC)c(OC)c(OC)c3)CC2)cc(OC)c1OC	–	–	–	–	–	–
C/C(N)=C(/C#N)C(=O)CSc1nn(-c2ccc(Cl)cc2)c(=S)s1	13	–	–	–	–	–
Cc1ccc(NC(=O)Nc2cnccn2)cc1Cl	–	–	–	–	–	–
SMILES	GRIN3A LBD mod	TPT1 inh	Rpn11 block	EBNA-1 inhibitor	ZTA counter	dFosB act
COc1ccccc1N1CCN(C(=O)c2ccc(CN3CCOCC3)cc2)CC1	–	–	–	–	–	–
CCOc1ccc(/C=C(\C#N)C(=O)NCC2CCCO2)cc1OCC (stereo not given)	13	–	–	–	–	–
O=[N+]([O-])c1ccc(/C=N/n2cnc3ccccc32)s1	–	–	–	–	–	–
Cc1ccc(-c2cc(C(=O)N/N=C/c3ccccc3O)n[nH]2)o1	31	–	–	–	–	51
O=C(Nc1ccc(Cl)c(Cl)c1)Nc1ccc(N2CCCC2)c(S(=O)(=O)Nc2ccccc2Cl)c1	30.1	–	–	–	–	–
O=C(Nc1ccccc1)c1cccc(S(=O)(=O)Nc2ccccn2)c1	16	–	–	–	–	–
COc1ccc(NS(=O)(=O)c2ccc3c(c2)NC(=O)C(C)S3)cc1 (stereo not given)	–	–	–	–	–	–
O=C(CCCN1C(=O)S/C(=C\c2ccccc2)C1=O)NNC(=O)c1ccccc1O	–	–	–	–	–	–
CN(C)S(=O)(=O)c1ccc(C(=O)Nc2nc(-c3ccccc3)c(C(=O)c3ccccc3)s2)cc1	22.2	–	–	–	–	–
